Measurements: ChEMBL document CHEMBL4888484, “Replenishing the malaria drug discovery pipeline: Screening and hit evaluation of the MMV Hit Generation Library 1 (HGL1) against asexual blood stage Plasmodium falciparum ,using a nano luciferase reporter read-out” (2022)
Hit rate of the full screen: of about 150,000 compounds, about 540 (0.36%) showed an effect of 50% or more. Shown is part of a subset that was picked to be rich in strong results.

Each molecule was assayed on Plasmodium falciparum (assay: Primary screen in NF54 nanoGlo assay, in single point, at 2uM, 72h; a lower Z score goes with more inhibition). Conditions: timepoint 72 hour.
Format: functional, Erythrocyte

Structure (SMILES) | % Inhibition [%] | Z score
CCOC1CC(NC2CC(c3ccc(F)cc3)C2)C12CCC2 (stereo not drawn) | 85 | -15.92
O=C1[C@@H]2C(c3ccccc3Cl)=NO[C@@H]2C(=O)N1c1ccc2ccccc2c1 | -9 | 1.2
Cc1noc(C(F)(F)F)c1C(=O)NCC1(C2(O)CCC2)CC1 | -10 | 1.69
Cc1nn(-c2nc3ccccc3[nH]2)c2c1[C@@H](c1c(C)sc3ccccc13)CC(=O)N2 | 4 | -0.46
CN1CCN(C2(CNC(=O)Nc3ccccc3C(F)(F)F)CCCC2)CC1 | -2 | 0.33
Cc1ccc(-c2cc(O)cc(CC[C@H]3CCCCN3)c2)c(C)n1 | 61 | -8.76
CCc1nccc(-c2c(-c3ccccc3)ncn2CCN2CCOCC2)n1 | -6 | 0.83
O=C(NCC1CC1)c1ccc2[nH]c3c(c2c1)CCCCC3 | -12 | 1.65
COC[C@H]1CCCCN1C(=O)c1ccnc(C2CCCC2)n1 | 7 | -1.03
c1ccc(C2=NN(c3ccc(-c4cc(-c5ccccc5)[n+](-c5ccccc5)c(-c5ccccc5)c4)cc3)[C@H](c3ccccc3)C2)cc1 | 91 | -14.02
Oc1ccccc1CNc1cccc2cccnc12 | 96 | -8.95
Cc1c(C(=O)[C@H](C#N)c2nnc(N3CCOCC3)n2-c2ccccc2)nnn1-c1ccc(F)cc1 | -7 | 1.18
Cc1cc(N2CCC(C)CC2)nc2ccc(NC(=O)c3cccnc3)cc12 | 18 | -2.1
COc1ccccc1-c1cn[nH]c1-c1ccc(OCc2cc(C)ccc2C)cc1O | 0 | 0
O=C(c1ccc(F)cc1)N1CCC(N2CCS(=O)(=O)CC2)CC1 | -12 | 1.04
COCCN1CC[C@H](CN(C)S(=O)(=O)Cc2ccc(Cl)cc2)C1 | -6 | 1.12
Clc1ccc(C[n+]2ccc(-c3nc4ccccc4o3)cc2)c(Cl)c1 | 79 | -11.4
CCN1CCN(C2CCN(c3ncc(F)c(OC)n3)CC2)CC1 | 51 | -7.32
Cc1cc(C(=O)Cn2cc(Cl)c(=O)[nH]c2=O)c(Cl)cc1F | -1 | 0.1
CCOc1cc(CNC2CCCC2)cc(Br)c1OCC(=O)Nc1ccccc1OC | -12 | 1.42
FC(F)(F)c1cccc(-c2cc(-c3csc(-c4ccccc4)n3)on2)c1 | 1 | -0.12
C[C@H]1COCCN1C(=O)CCc1ccco1 | -2 | 0.25
Cc1ccc(-c2n[nH]c3c2cnc2ccc(C)cc23)cc1 | -5 | 0.82
CCCC(O)(CCC)CC(=O)N1CCN(C(=O)OCC)CC1 | -7 | 0.63
CCN1CC(=O)N[C@H]2CN(C(=O)c3cnn(CC)c3C)CC[C@@H]2OCc2cccc(c2)Oc2cc(OC(C)C)cc(c2)C1=O | -5 | 0.73
CCc1ccc(-c2cc3n(n2)C[C@@](C)(C(=O)NC2CCCCC2)N(c2cccc(C)c2C)C3=O)cc1 | -2 | 0.32
Cc1cc(N2CC(OCc3ccccc3)C2)nc(Nc2cccc(O)c2)n1 | 91 | -12.9

Structure (SMILES) | % Inhibition [%] | Z score
CC(=O)NC1CCN(Cc2cc(C)nc3ccccc23)CC1 | -6 | 0.83
COc1ccc(-c2nc3ccc(C(=O)NC4CCCC(C)C4C)cc3nc2-c2ccc(OC)c(OC)c2)cc1OC (stereo not drawn) | 24 | -2.87
COc1cc([C@H](CC(=O)NC2CCN(Cc3ccccc3)CC2)N2Cc3ccccc3C2=O)cc(OC)c1OC | 68 | -9.85
CC(C)(C)n1nc2nc(N3CCCC3)nc(-c3ccc(F)c(Cl)c3)c2c1N | -2 | 0.26
C[C@@H](CN1CCc2ccccc2C1)NC(=O)c1cnc2c(c1)CCCC2 | -3 | 0.47
Nc1ccc(-c2ccc(NC3CCCC3)nn2)cn1 | -16 | 1.48
COc1cc(C)c(S(=O)(=O)N2CCc3cc4ccccc4nc32)cc1C | -10 | 1.11
COCCN(CCOC)C(=O)c1cnn(C)c1 | -6 | 0.88
COc1ccc(CN2CCc3cc(OC)c(OC)cc3[C@@H]2CNC(=O)Cc2ccccc2)cc1 | -3 | 0.38
Nc1ncc(C(=O)N2CCC3(CCCC3)C2)s1 | 6 | -0.8
O=C(NCc1c(F)cccc1Cl)c1cnc(-c2cccnc2)nc1 | -19 | 1.75
CC(NS(=O)(=O)N(C)C(C)C)C1CCCO1 (stereo not drawn) | -8 | 1.17
CCCC(=O)N1CCN(c2cc(-n3cnc(C)c3C)ncn2)CC1 | -12 | 1.96
CC(=O)c1cccc(NC(=O)N2CCCCCCC2)c1 | 2 | -0.33
COc1cccc(NC(=O)Nc2ccc3c(c2)CN(CCc2ccc(OC)c(OC)c2)C(=O)[C@H](C)O3)c1 | 0 | -0.08
Cc1nc(CNc2ccc(S(=O)(=O)CCO)cc2)cs1 | -22 | 4.06
Cc1ccc(OS(=O)(=O)c2ccc3c(c2)NC(=O)CO3)c(Br)c1 | -5 | 0.38
O=C(Cc1ccc(N(Cc2cccc(F)c2)C(=O)c2cccc(F)c2)cc1)NCCN1CCCC1 | 3 | -0.41
CC(C)(C)[C@H]1CCc2c(sc(NC(=O)CN3CCCC3)c2C#N)C1 | 10 | -1.29
Cn1cc(N2C[C@@H](C(=O)NCC=Cc3cccnc3)CCC2=O)cn1 | -4 | 0.63
CCc1ccc(-c2cnc3ccccc3n2)cc1NC(=O)[C@@H](NS(=O)(=O)c1ccccc1)C(C)C | 4 | -0.61
CO[C@H]1CN(C2CCN(C(=O)CCc3c[nH]c4ccccc34)CC2)C12CCOCC2 | -2 | 0.27
CCOC(=O)N1CCC(n2ccnc2-c2nccn2C(C)C)CC1 | -11 | 1.32
COC(=O)C1=C(c2ccccc2)S/C(=C2/C(=S)C(C)(C)Nc3ccc(C)cc32)S1 | -8 | 0.99
O=C(Nc1cc(-c2onc3c2CCCC3)cc(C(F)(F)F)c1)c1cncc(Br)c1 | 96 | -8.79
Cc1cc(C)c(CNC(=O)c2cnn(C)c2C)c(=O)[nH]1 | -9 | 1.13
CC(C1CC1)n1cc(NC(=O)N2CCC(C(F)(F)F)C2(C)C)cn1 (stereo not drawn) | -10 | 1.23
